Bioassay records: PubChem BioAssay, National Center for Advancing Translational Sciences (NCATS)
This is a sample that favours compounds with a hit; in the whole collection about 12% have one here.
FMDV inh – blocks foot and mouth disease virus | FMDV antiviral cell-based qHTS | Potency, µM (doses to about 57.9 µM), hits mostly inhibitors | 1.2% of 410,000 active | AID 1159524; calls by dose curve; tested in HEK293T cells; further: read-out not given here; nearly all actives have a fitted effect of over 45% in size
Sm TGR block – inhibitors of Schistosoma mansoni thioredoxin glutathione reductase; Potency, µM (highest dose often 114 µM), most hits filed as inhibitors; AID 485364; purified TGR, DTNB reduction, TNB absorbance 405 nm; 3% of 360,000 active; active means well fitted inhibition curve with a large enough effect; inconclusive means small, poorly fitted or top-dose-only effect; inactive means no such curve, though single readings can be large or run the other way; further: nearly all actives have a fitted effect of over 60% in size
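Kinetic colorimetric format: TGR-catalysed, NADPH-driven DTNB reduction monitored via TNB absorbance. Enzyme dispensed at 20 nM; compound exposure 15 min at room temperature before reaction start.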
CHX counter – counter-screen for Shiga toxin inhibitors: cycloheximide protein synthesis inhibition; cell reporter, cycloheximide protein synthesis inhibition counterscreen; 12% of 300,000 active; AID 2314; max response, %; in the data active means max response mostly above about 13%, no sharp cut-off; inactive means mostly below about 14%; further: read at 38.3 µM for the half of the compounds with a filed dose
Shiga inhibitor – inhibitors of Shiga toxin in Vero cells. Vero cells, Shiga toxin protein synthesis inhibition reporter. inhibition, % at 38.7 µM. 9.2% of 290,000 active; in the data active means inhibition mostly above about 28%, no sharp cut-off; inactive means mostly below about 43%
Large screens that a line does not name were inactive.

CCCCOc1ccc(OC(=O)c2sc3ncn(Cc4cccc(F)c4)c(=O)c3c2C)cc1	none (no result: CHX counter, Shiga inhibitor)
O=C(CSc1nc(-c2ccccc2)cs1)NCc1ccco1	CHX counter 22, Shiga inhibitor 44
O=C(CCCO)c1ccc2c(c1)OCCO2	none (no result: FMDV inh)
Cc1ccc(Cl)c(N/C=C/C(=O)c2ccccc2)c1	CHX counter 68.2, Shiga inhibitor 65.9
CCOC(=O)c1ccc(NC2=CC(c3ccc(O)c(OCC)c3)N(c3ccc(C(=O)OCC)cc3)C2=O)cc1 (configuration not stated)	none (no result: CHX counter, Shiga inhibitor)
COc1ccc(-c2csc(NC(=O)CC(C)C)n2)cc1	FMDV inh inconclusive, CHX counter 48, Shiga inhibitor 84
O=c1sc2ccccc2n1COc1ccc(Cl)cc1	CHX counter 35.0
CCCc1cc(C(=O)Nc2ccc(C(C)=O)cc2)no1	CHX counter 42, Shiga inhibitor 82
COc1ccccc1/C=C/C(=O)NC(=S)NC(C)C	Sm TGR block inconclusive, CHX counter 16.9, Shiga inhibitor 57.0
CCCc1cc(C(=O)Nc2cccc(Cl)c2)no1	CHX counter 23, Shiga inhibitor 82
CC1(C)Cc2c(c(-c3ccco3)nc3sc4c(NCCN5CCOCC5)ncnc4c23)CO1	FMDV inh inconclusive, Sm TGR block 40µM
COc1ccc(/C(N)=N/OC(=O)c2ccco2)cc1OC	CHX counter 39.4, Shiga inhibitor 113.4
Cc1cc(C)cc(N2CC(O)=C(c3nc4ccccc4c(=O)[nH]3)C2=N)c1	none
COc1cc(/C=C/C(=O)c2ccc3c(c2)OCO3)cc(Cl)c1O	Sm TGR block inconclusive
COc1ccc(C(=O)Nc2ccc3ccccc3c2)cc1OC	CHX counter 43, Shiga inhibitor 68
COc1ccc(OC)c(NC(=O)Cn2cnc3sc(C)c(S(=O)(=O)N4CCN(c5ccccc5OC)CC4)c3c2=O)c1	none (no result: CHX counter, Shiga inhibitor)
O=C(CSc1ccc(-c2ccc(F)cc2)nn1)N1CCCc2ccccc21	none
CC1CN(C(=O)CCC(=O)NCc2cccs2)c2ccccc2O1 (configuration not stated)	none (no result: CHX counter, Shiga inhibitor)
CCOc1ccc(C(=O)c2cn(CC(=O)Nc3cc(OC)cc(OC)c3)c3ccc(F)cc3c2=O)cc1	none (no result: CHX counter, Shiga inhibitor)
COCCn1c(=O)c(-c2ccc(Cl)cc2)nc2cnc(N3CCNCC3)nc21	none (no result: Sm TGR block, CHX counter, Shiga inhibitor)
CCOC(=O)c1c(NC(=O)c2cc(=O)c3cc(C)cc(C)c3o2)sc(C)c1C	none (no result: CHX counter, Shiga inhibitor)
COc1ccc(C(=O)N/N=C(\C)CC(=O)Nc2ccc(N(C)C)cc2)c(OC)c1	none (no result: Shiga inhibitor)
CCOc1ccc(N(C(C)C(=O)NCCSc2ccc(Cl)cc2)S(C)(=O)=O)cc1 (configuration not stated)	none (no result: CHX counter, Shiga inhibitor)
Cc1ccc(CNC(=O)c2nc(SCc3cccc(C)c3)ncc2Cl)cc1	none (no result: CHX counter, Shiga inhibitor)
N/C(CN1CCCC1=O)=N\OC(=O)c1ccccc1Cl	CHX counter 26
Cc1cc(C)nc(SCNC(=O)c2ccc(F)cc2)n1	Sm TGR block inconclusive
Cc1cc(C(=O)N2CCc3ccccc32)n(-c2ccccc2)n1	none
COCCCNC(=O)c1ccc(CSCc2ccc(C)cc2)o1	Sm TGR block 40µM
CCCN(CCC)CCCNC(=O)c1cc2c(=O)n(C)c3ccccc3c2s1	Sm TGR block 10µM (no result: CHX counter, Shiga inhibitor)
O=C(N/N=C/C=C/c1ccccc1)c1cnccn1	CHX counter 13
CCN(CC)S(=O)(=O)c1cc(C(=O)Nc2cccnc2)ccc1Cl	FMDV inh inconclusive
O=C(CSc1nnc(-c2ccccc2)c(-c2ccccc2)n1)Nc1ncc(Cl)cc1Cl	CHX counter 18, Shiga inhibitor 34
CC(=O)c1ccc(NC(=O)CN2C(=O)c3cccnc3Sc3ccccc32)cc1	none (no result: CHX counter, Shiga inhibitor)
Cc1ccc(C)c(CN2CCC3(CCC(CNC(=O)c4ccnn4C)O3)CC2)c1 (configuration not stated)	none (no result: Sm TGR block, CHX counter, Shiga inhibitor)
Cc1cccc(NC(=O)c2ccc(N(C)C3CCCCC3)c([N+](=O)[O-])c2)n1	FMDV inh inconclusive, CHX counter 21, Shiga inhibitor 58
O=C(CNCc1ccccc1)Nc1ccc(F)cc1	CHX counter 35
CCOC(=O)C1(Cc2cccc(OC)c2)CCCN(C(=O)c2cc(C)on2)C1 (configuration not stated)	CHX counter 37, Shiga inhibitor 92
COc1ccc(NC(c2ccc(F)cc2)c2nnc(-c3ccccc3Cl)o2)cc1Cl (configuration not stated)	none (no result: CHX counter, Shiga inhibitor)
Cc1cc(C)c(NC(=O)CCN2C(=O)c3ccccc3Sc3ncccc32)c(C)c1	none (no result: CHX counter, Shiga inhibitor)
Nc1c(C(=O)N/N=C/c2cccnc2)oc2nc(-c3ccco3)cc(-c3ccco3)c12	Sm TGR block 13µM
Cc1ccc(NC(=O)c2cc3ccccc3oc2=O)cc1S(=O)(=O)N(C)C	FMDV inh inconclusive
O=C1CC(N2CCCCC2)C(=O)N1c1ccccc1 (configuration not stated)	Sm TGR block 32µM
CCn1c(SCC(=O)Nc2ccc3[nH]c(=O)[nH]c3c2)nc2ccccc21	none (no result: CHX counter, Shiga inhibitor)
Cc1ccc(/C=N/N2CCN(Cc3ccccc3)CC2)cc1	CHX counter 17
O=C(O)c1ccccc1C(=O)Nc1nc(-c2ccc3ccccc3c2)cs1	CHX counter 36, Shiga inhibitor 66
CS(=O)(=O)c1cccc(-c2nnc(NC(=O)c3ccc4c(c3)OCCO4)o2)c1	none (no result: CHX counter, Shiga inhibitor)
COc1ccc(C(NC(=O)/C=C/c2ccco2)c2ccc(OC)c(OC)c2)cc1OC	Sm TGR block 8.91µM
NC(=O)[C@@H]1CCCN1C(=O)c1ccc2nc(Cc3ccccc3F)oc2c1	none
CC(C)(C)N1C(=O)c2ccc(C(=O)O)cc2C1=O	none
O=C(CNC(=O)c1ccc(F)cc1)OCc1cc(=O)n2nc(C3CC3)sc2n1	none (no result: CHX counter, Shiga inhibitor)
Cc1cc(C)n(-c2ccc(C(=O)N3CCc4ccccc43)cc2)n1	CHX counter 18, Shiga inhibitor 63
COc1cccc(C(N)=O)c1	none (no result: Sm TGR block, CHX counter, Shiga inhibitor)
CCn1c(SCc2ccccc2F)nc(=O)c2c(C(=O)OC)cc(C3CC3)nc21	none (no result: CHX counter, Shiga inhibitor)
Cc1nc2ccc(C(=O)Nc3ccc4nc[nH]c4c3)cc2[nH]1	none
CCOc1ccc(-n2c(-c3ccccc3)c(C)n3c4c(=O)n(C)c(=O)n(C)c4nc23)cc1	none (no result: CHX counter, Shiga inhibitor)
O=C(c1ccc(S(=O)(=O)c2ccccc2)cc1)N1CCc2ccccc2C1	none
CN(C)c1nc2cc3c(cc2cc1CN(CC1CCCO1)C(=O)c1cccc(F)c1)OCO3 (configuration not stated)	none (no result: Sm TGR block, CHX counter, Shiga inhibitor)
CC(=O)OCCNc1cc(SCc2ccco2)c2nonc2c1[N+](=O)[O-]	FMDV inh 31.6µM
Cc1nn(S(=O)(=O)c2ccc(F)cc2)c(C)c1S(=O)(=O)N1CCCCCC1	none (no result: CHX counter, Shiga inhibitor)
CCOC(=O)C1CCCN(Cc2nc(Cc3ccccc3Cl)no2)C1 (configuration not stated)	none
Cc1ccc(/C=C/C(=O)c2ccc(N3CCOCC3)cc2)s1	CHX counter 27
NS(=O)(=O)c1ccc(CCNc2ncnc3c2cnn3-c2cccc(Cl)c2)cc1	FMDV inh inconclusive (no result: CHX counter, Shiga inhibitor)
Cc1cc(=O)n2nc(N(C)CC(=O)NCc3ccc(Cl)cc3)sc2n1	none (no result: CHX counter, Shiga inhibitor)
CCOC(=O)c1ccc(S(=O)(=O)NNC(=O)COc2ccccc2C)cc1	none
Cc1cc(Br)ccc1NC(=O)c1cc2c(=O)n(C)c3cc(Cl)ccc3c2s1	none (no result: CHX counter, Shiga inhibitor)
CC(=O)Nc1nnc(CSCc2ccccc2F)s1	CHX counter 23
CCOc1ccc(NC2C=CS(=O)(=O)C2)cc1 (configuration not stated)	Sm TGR block 28.2µM
C(=N\Nc1cc(N2CCCCC2)ncn1)/c1ccco1	CHX counter 28.0, Shiga inhibitor 38.1
COc1ccccc1C(=O)OCC(=O)Nc1ccc(OC(F)F)cc1	CHX counter 21, Shiga inhibitor 93
